PERK inh – human PERK inhibition, primary cell-based screen | CHO PERK-DD fusion, SEAP luminescence translation reporter | inhibition, % at 5.6 µM | hit rate 0.17% among 220,000;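 active = inhibition above the mean inhibition of all tested compounds plus 3 SD, set separately per screening campaign, cut at about 2.9% in these data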;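 note: PERK kinase domain activated by AP20187 dimerizer at 100 nM; 0% = DMSO with dimerizer and 100% = rapamycin at 8.4 µM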
NALP1 inh – blocks the NALP1 inflammasome reconstituted in yeast; S. cerevisiae NALP1/ASC/caspase-1 growth, X-gal OD620, 72 h; hit rate 0.61% among 280,000; inhibition, % at 10 µM; in the data active = inhibition mostly above about 24%, no sharp cut-off; inactive = mostly below about 32%
V-ATPase pH – alters yeast V-ATPase proton transport. response, % at 10 µM. S. cerevisiae, pHLuorin cytosolic pH fluorescence. hit rate 0.37% among 350,000; in the data active = response mostly above about 7.3%, no sharp cut-off; inactive = mostly below about 5.4%; note: actives read high
Rce1 inh – blocks yeast Ras-converting enzyme; AID 2563; hit rate 0.27% among 290,000; yeast membranes, quenched prenylated peptide cleavage fluorescence; calls only;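 active = fall in fluorescence gain of 50% or more versus controls, with final raw signal at or below 3038400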;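 note: plate controls were neutral control wells for no effect and wells lacking membranes for full effect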
Target sequence (Q03530 whole entry, looked up): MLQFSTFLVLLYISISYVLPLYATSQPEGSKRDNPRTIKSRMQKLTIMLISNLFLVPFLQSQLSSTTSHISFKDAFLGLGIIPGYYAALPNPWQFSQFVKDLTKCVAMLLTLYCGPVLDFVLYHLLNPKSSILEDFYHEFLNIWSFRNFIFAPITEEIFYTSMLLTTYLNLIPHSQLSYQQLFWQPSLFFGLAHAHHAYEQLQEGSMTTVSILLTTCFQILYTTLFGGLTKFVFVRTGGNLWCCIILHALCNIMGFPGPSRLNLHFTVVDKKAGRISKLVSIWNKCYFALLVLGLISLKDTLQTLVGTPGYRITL
NLRP3 yeast inh – NALP3 inhibition in yeast | Yeast reconstituted NLRP3/ASC/caspase-1, beta-gal luminescence, 24 h | inhibition, % at 10 µM | hit rate 0.39% among 330,000;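 active = inhibition of 50% or more; inactive = inhibition below 50%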;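 note: plate controls were induced DMSO wells for no effect and uninduced yeast grown without galactose for full effect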
Yeast superoxide – yeast age-related superoxide inhibition as caloric restriction mimetic | superoxide response (% of plate mean), % at 10 µM | AID 2690 | hit rate 0.18% among 330,000 | S. cerevisiae aged cells, superoxide DHE fluorescence; stronger effect = lower value;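 active = superoxide response under a set limit, about three screen SD below normal, cut at about 65% in these data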;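 note: yeast aged for seven days with compound at 30 °C before DHE staining; 100% = average MFI of all compound-treated wells on the plate with controls excluded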
* marks the source's active call; other numbers are inactive results. In the library only some 1.6% were active in any assay of this set; here they are far more common.

`COc1ccc(CCN2CC(C(=O)NCc3cn(C)nc3C)CCC2=O)cc1` (stereo unspecified) gave V-ATPase pH -3.
For CN1CCN(C(=O)C2=C[C@H](C3CC3)C[C@H](OCc3ccc(CO)cc3)O2)CC1 the results were V-ATPase pH -3, Rce1 inh inactive, NLRP3 yeast inh 20 and Yeast superoxide 98.
`C[C@H]1CN([C@@H](C)CO)C(=O)c2cc(Br)cnc2O[C@H]1CN(C)C(=O)Cc1ccccn1` gave V-ATPase pH -2.
Screening Cc1ccc(NC(=O)c2oc3ccccc3c2NC(=O)c2ccc3c(c2)OCO3)cc1 returned PERK inh 0, NALP1 inh 31*, V-ATPase pH -9, Rce1 inh inactive, NLRP3 yeast inh 6 and Yeast superoxide 98.
`CC(C)Cn1cnc2sc3c(c2c1=N)CCCC3` gave PERK inh -2, NALP1 inh 40*, V-ATPase pH -1, Rce1 inh inactive, NLRP3 yeast inh 16 and Yeast superoxide 103.
`CCCCCCN1C[C@@H](n2cc(-c3ccc(F)cc3)nn2)[C@H](O)C[C@@H]1c1ccccc1` gave V-ATPase pH -2.
CC1(C)CC(=O)C=C(c2cccc(OC(=O)c3ccc(-c4ccccc4)cc3)c2)C1=O was read as V-ATPase pH -2.
Cc1ccccc1/C=N/Nc1ccnc2cc(Cl)ccc12 was read as PERK inh 0, NALP1 inh 51*, V-ATPase pH 3, Rce1 inh inactive and Yeast superoxide 87.
`CN(C)CCN(C(=O)c1ccc2ccccc2c1)c1nc2ccc(Br)cc2s1` gave NALP1 inh -4, V-ATPase pH 3, Rce1 inh active, NLRP3 yeast inh 3 and Yeast superoxide 119.
Nc1ccn([C@@H]2O[C@H](CNC(=O)[C@@H](N)CSCc3ccccc3)[C@@H](O)[C@H]2O)c(=O)n1 was read as V-ATPase pH -2.
COc1ccc(CN2C(=O)C(CC(=O)NC3CC3)CC(C(=O)N(C)C)=C2C)cc1 (stereo unspecified) was read as V-ATPase pH -1.
For Nn1c(SCC(=O)N2CCCC2)nnc1-c1cccs1 the results were V-ATPase pH -1.
Screening C[C@@H]1ON(C)[C@H]2C[C@H]3c4[nH]c5ccc(-c6ccc7c(c6)OCO7)cc5c4CCN3C[C@@H]12 returned V-ATPase pH 1.
Screening COC(=O)c1ccccc1N1C(=O)C2C(C1=O)C1C=CC2C12CC2 (stereo unspecified) returned PERK inh 1, NALP1 inh 1, Rce1 inh inactive, NLRP3 yeast inh 14 and Yeast superoxide 57*.
Screening Cc1ccc2c(=O)cc(C(F)F)oc2c1 returned PERK inh 0, NALP1 inh 41*, V-ATPase pH 3, Rce1 inh inactive, NLRP3 yeast inh 2 and Yeast superoxide 92.
Screening CN(c1ccccc1C(=O)N1CCN(Cc2ccc3c(c2)OCO3)CC1)S(C)(=O)=O returned PERK inh 2, NALP1 inh 36*, V-ATPase pH 0, Rce1 inh inactive, NLRP3 yeast inh 23 and Yeast superoxide 98.
For O=c1c(-c2nnc(SCc3ccc(Cl)cc3)o2)cccn1Cc1ccccc1 the results were PERK inh 1, NALP1 inh 25*, V-ATPase pH -3, Rce1 inh inactive, NLRP3 yeast inh 16 and Yeast superoxide 102.
`O=C(c1cc2ccccc2o1)N1CCN(C/C=C/c2ccccc2)CC1` gave NALP1 inh 44*, V-ATPase pH -4, Rce1 inh inactive, NLRP3 yeast inh 40 and Yeast superoxide 94.
For Cc1ccc(-c2nnn(CC(=O)N(c3cccc(F)c3)C(C(=O)NC3CCCC3)c3ccncc3)n2)o1 (stereo unspecified) the results were NALP1 inh 35*, V-ATPase pH 0, Rce1 inh inactive, NLRP3 yeast inh 14 and Yeast superoxide 109.
For O=c1[nH]c2ccccc2nc1C(F)(F)F the results were PERK inh 1, NALP1 inh 37*, V-ATPase pH 1, Rce1 inh inactive, NLRP3 yeast inh 7 and Yeast superoxide inactive.
Cc1cc(C)cc(NC(=O)CN2CCN(c3ccccn3)CC2)c1 was read as NALP1 inh 22, V-ATPase pH 0, Rce1 inh inactive, NLRP3 yeast inh 13 and Yeast superoxide 89.
